Measurements published in PubChem BioAssay.
Several values for one entry are separate records, joined by “and”; a condition that tells them apart may be missing. Equal entries are not always repeated. Inconclusive results are not listed. For some of these results: Entries with a potency or affinity are not part of this list. Activity calls are given as the source filed them. Unless noted, the rule behind the calls is not given here.

Columns and labels:
[1] = differential killing of epithelial or mesenchymal cells, primary screen, imaging, PC-3E GFP, TEM4-18 mCherry, co-culture (AID 1345086;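 active = compounds killing one labelled cell type while sparing the other, by normalised counts and ratio limits, not self-fluorescent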;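 for all read-outs here: cells exposed to compound for 72 h before imaging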;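 for red/green cell ratio (normalised): normalised mesenchymal count divided by normalised epithelial count so high means epithelial killing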); details: imaging cell counts, at 1 µM; for red/green cell ratio (normalised): actives lie on both sides
[2] = tested on: Aerobactin synthetase IucA (Klebsiella pneumoniae hvKP1); assay: Biochemical IucA enzyme inhibition primary screen of the Spectrum library (AID 1346200); details: malachite green pyrophosphate, A620, at 8 µM, stronger effect = lower value;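 note: 100% = wells without compound and 0% = wells lacking enzyme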
[3] = sensitizers of A549 cells to miR-34 induction, primary screen, imaging, A549 dox-inducible miR-34, nuclei and caspase counts (AID 1347080;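 active = compounds whose cell count with miR-34 switched on is under 0.7 times the count with it off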); details: A549 miR-34 inducible, Hoechst nuclei count, 48 h
[4] = polyglutamine-triggered caspase-3 activation inhibitors, cell-based (AID 1583); details: polyglutamine-induced caspase-3 activation, cell assay; stronger effect = higher value;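 tested at 10 µM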
[5] = suppressors of polyQ aggregation in yeast, 75Q-TubU reporter (AID 1593); details: Yeast 75Q polyglutamine aggregation reporter
[6] = rescue of polyQ-huntingtin neuronal dysfunction in worms, whole organism, C. elegans mechanosensory neurons, N-terminal huntingtin (AID 1599); details: touch response, stronger effect = higher value
[7] = inhibitors of mitochondrial cytochrome c release, biochemical, purified mitochondria (AID 1603); details: stronger effect = lower value;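 note: mouse liver mitochondria challenged with calcium chloride; signal normalized to the plate average as 100%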
[8] = inhibitors of polyQ protein aggregation (AID 1604); details: polyglutamine-induced protein aggregation inhibition assay; stronger effect = higher value; tested at 2.5 µM
[9] = enhancers of glutamate uptake in motor neurons, MN-1 cell line (AID 1612); details: MN-1 motor neuron cells, stronger effect = higher value;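 note: tested at 1 µM final; 0% = mean of DMSO vehicle wells on each plate; positive means more glutamate uptake than control and negative means less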
[10] = suppressors of polyglutamine aggregation in yeast, 75Q-TubH (AID 1616); details: S. cerevisiae 75Q-TubH polyglutamine aggregation suppression; stronger effect = higher value
[11] = liver-stage malaria parasite growth inhibition, primary screen, cell-based, HepG2, luciferase luminescence, HepG2 viability (AID 624349; in the data active = parasite load remaining mostly below about 12%, no sharp cut-off; inactive = mostly above about 10%;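 note: 100% = mean of DMSO negative control wells on the same plate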); details: P. berghei liver stage in HepG2, luciferase luminescence, concentration not given here; parasite load remaining: stronger effect = lower value; viability: measured here: HepG2 viability without parasites
[12] = protection against mutant huntingtin cytotoxicity, PC12 cells, LDH release (AID 1610); details: PC12 mutant huntingtin toxicity, final LDH at 4 uM, stronger effect = lower value
[13] = reducers of polyQ inclusions in PC12 cells, cell-based, NGF-treated PC12, GFPQ80 (AID 1614); details: PC12 NGF-treated GFP-polyQ80 inclusion reduction;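 note: lower means fewer inclusions and 0 means no inclusions at all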
[14] = biological target: Mitogen-activated protein kinase 7 (Homo sapiens) (UniProt Q13164); assay: ERK5 transactivation activators in reporter cells, primary screen, cell-based, HTS (AID 1508626;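 active = luciferase signal above three times the same-plate solvent-only control wells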;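 note: luciferase driven by Gal4-ERK5 fusion binding five Gal4 sites before minimal TATA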); details: HeLa Gal4-ERK5 transactivation, 18 h, at 5 µM, stronger effect = higher value
Mitogen-activated protein kinase 7 (Homo sapiens), sequence (Q13164 whole entry, looked up, the tested form may be a part): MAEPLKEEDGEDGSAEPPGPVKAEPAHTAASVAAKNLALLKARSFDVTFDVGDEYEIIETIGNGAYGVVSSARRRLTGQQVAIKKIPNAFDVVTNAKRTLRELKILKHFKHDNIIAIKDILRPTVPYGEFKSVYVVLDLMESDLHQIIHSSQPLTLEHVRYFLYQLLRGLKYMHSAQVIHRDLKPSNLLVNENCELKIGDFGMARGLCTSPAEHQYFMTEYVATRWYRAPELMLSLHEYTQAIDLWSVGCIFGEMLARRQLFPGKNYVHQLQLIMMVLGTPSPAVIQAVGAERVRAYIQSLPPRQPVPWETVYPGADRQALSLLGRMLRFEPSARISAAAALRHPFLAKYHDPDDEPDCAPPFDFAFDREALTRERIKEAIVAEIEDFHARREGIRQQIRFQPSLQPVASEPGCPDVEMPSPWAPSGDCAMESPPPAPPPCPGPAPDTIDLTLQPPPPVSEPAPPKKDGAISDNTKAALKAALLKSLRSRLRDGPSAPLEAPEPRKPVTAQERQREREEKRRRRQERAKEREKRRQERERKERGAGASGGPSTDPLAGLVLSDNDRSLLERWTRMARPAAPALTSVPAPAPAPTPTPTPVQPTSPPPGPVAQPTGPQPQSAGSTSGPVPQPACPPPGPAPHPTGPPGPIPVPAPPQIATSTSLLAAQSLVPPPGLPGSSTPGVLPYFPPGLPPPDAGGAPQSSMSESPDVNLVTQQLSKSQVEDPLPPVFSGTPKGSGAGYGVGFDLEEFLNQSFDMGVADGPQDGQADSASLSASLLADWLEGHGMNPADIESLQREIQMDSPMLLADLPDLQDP

[15] = measured here: epithelial PC-3E GFP cell survival
[16] = measured here: mesenchymal TEM4-18 mCherry cell survival
[17] = measured here: relative caspase fold change +Dox/-Dox
[18] = measured here: total cells with miR-34 induction, stronger effect = lower value
[19] = measured here: total cells without miR-34 induction

Row | Compound | red/green cell ratio (normalised) [1] | normalised cell number [1, 15] | normalised cell number [1, 16] | activity remaining [2] | fold change ([3]; stronger effect = lower value) | fold change [3, 17] | cell count [3, 18] | cell count [3, 19] | inhibition [4] | score [5] | rescue above control [6] | cytochrome c release ratio [7] | inhibition of aggregation [8] | glutamate uptake change [9] | aggregation suppression score [10] | parasite load remaining [11] | viability [11] | normalised LDH release [12] | inclusion score [13] | luciferase signal [14]
1 | CN1C2C[C@H](OC(=O)[C@H](CO)c3ccccc3)C[C@H]1[C@@H](O)C2 | 0.94 (inactive) | 1.1 | 1.03 | 109% (inactive) | 0.908 (inactive) | 0.859 | 8730 | 9620 |  |  |  |  |  |  |  |  |  |  |  | 
2 | CCC(=O)O[C@H]1CCC2C3CCC4=CC(=O)CC[C@]4(C)C3CC[C@@]21C (stereo not given in full) | 1.2 (inactive) | 1.23 | 1.48 | 108% (inactive) | 0.927 (inactive) | 4.54 | 10500 | 11300 | 28.2% | 0.18 | -2.54 | 0.85 | 35.3% | 14.3% | 0.523 | 54.4% (inactive) | 99.7% |  |  | 
3 | C=C[C@H]1CN2CC[C@H]1C[C@@H]2[C@H](O)c1ccnc2ccccc12 | 1.26 (inactive) | 0.87 | 1.1 | 125% (inactive) | 0.93 (inactive) | 2.81 | 12200 | 13100 | 15.4% | 1.55 | 3.43 | 0.96 | -10.6% | 4.38% | 1.26 | 84.2% (inactive) and 28.1% (inactive) | 73.3% and 88.8% | 0.806 | 2 | 
4 | C[C@@H]1CC[C@@]2(OC1)OC1C(O)C3C4CC[C@H]5C[C@H](O[C@@H]6O[C@H](CO)[C@H](O[C@@H]7O[C@H](CO)[C@@H](O)[C@H](O[C@@H]8OC[C@@H](O)[C@H](O)[C@H]8O)[C@H]7O[C@@H]7O[C@H](CO)[C@H](O)[C@H](O[C@@H]8O[C@H](CO)[C@@H](O)[C@H](O)[C@H]8O)[C@H]7O)[C@H](O)[C@H]6O)[C@H](O)C[C@]5(C)C4CC[C@]3(C)C1[C@@H]2C (stereo not given in full) | 0.84 (inactive) | 0.9 | 0.76 | 111% (inactive) |  |  |  |  |  |  |  |  |  |  |  |  |  |  |  | 
5 | CC(C)c1cc2c(c(O)c1O)[C@@]1(C(=O)O)CCCC(C)(C)C1CC2 (stereo not given in full) | 1.17 (inactive) | 0.87 | 1.02 | 114% (inactive) |  |  |  |  |  |  |  |  |  |  |  |  |  |  |  | 
6 | CC1[C@H](C)OC(=O)CC(O)CC(O)CC(O)CCC(O)C(O)C[C@]2(O)CC(O)C(C(=O)O)C(CC(OC3O[C@H](C)[C@@H](O)[C@H](N)[C@@H]3O)/C=C/C=C/C=C/C=C/CC/C=C/C=C/[C@H](C)[C@H]1O)O2 (stereo not given in full) | 1.28 (inactive) | 0.98 | 1.25 | 89.3% (inactive) | 0.841 (inactive) | 0.89 | 11200 | 13400 | 3.51% | -0.11 | 3.77 | 0.93 | 30.3% | 9.44% | 0.00787 | 87.6% (inactive) and 108% (inactive) | 71.5% and 89.6% |  | 2 | 
7 | CC(=O)O[C@H]1C[C@@H](OC(C)=O)C(C)(C)C2C[C@@H](OC(C)=O)[C@]3(C)C(CC[C@@]4(C)[C@H](c5ccoc5)C(=O)[C@H]5O[C@]543)[C@]21C (stereo not given in full) | 1.03 (inactive) | 1.08 | 1.12 | 109% (inactive) |  |  |  |  |  |  |  |  |  |  |  |  |  |  |  | 132 AU (active)
8 | C[C@H]1C[C@@H](O)[C@]2(O)[C@@]13CC(=O)OC[C@@]2(C)[C@](C)(O)C(=O)C3 | 1.18 (inactive) | 0.96 | 1.13 | 127% (inactive) |  |  |  |  |  |  |  |  |  |  |  |  |  |  |  | 188 AU (inactive)
9 | C=C[C@H]1CN2CC[C@H]1C[C@@H]2[C@@H](OC(=O)OCC)c1ccnc2ccc(OC)cc12 | 1.15 (inactive) | 0.67 | 0.77 | 98.2% (inactive) | 0.94 (inactive) | 1.23 | 11100 | 11800 | 11.7% | 1.24 | 17 | 1.43 | 70.5% | 9.82% | 1.15 | 53% (inactive) | 91.4% |  |  | 
10 | C=C(C)C1Cc2c(ccc3c(=O)c4c(oc23)COc2cc(OC)c(OC)cc2-4)O1 (stereo not given) | 0.91 (inactive) | 0.94 | 0.86 | 126% (inactive) |  |  |  |  |  |  |  |  |  |  |  |  |  |  |  | 56 AU (inactive)
11 | C[N+](C)(C)CC(=O)[O-] | 1.27 (inactive) | 1.09 | 1.39 | 124% (inactive) | 0.862 (inactive) | 4.05 | 11400 | 13200 | 4.44% | 1.09 | 5.21 | 1.34 | 61.8% | 21.6% | 0.998 | 57.1% (inactive) and 50.8% (inactive) | 76.9% and 89.4% |  | 2 | 
12 | CC(C)C[C@@H](CN)CC(=O)O | 1.06 (inactive) | 1.2 | 1.27 | 121% (inactive) | 0.933 (inactive) | 3.45 | 12300 | 13200 |  |  |  |  |  |  |  | 133% (inactive) and 53% (inactive) | 88.1% and 116% |  |  | 
